Experiment [1] can be described thus: growth inhibition of DIPG glioma cells, dose response, cell-based, SU-DIPG-XIII, MIPE4.0, CellTiter-Glo, qHTS (AID 1347061; cut-off not given, nearly all actives have AC50 up to about 37 µM;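 note: cells exposed to compound for 48 hours before readout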). The following applies: SU-DIPG-XIII viability, CellTiter-Glo ATP luminescence.
Experiment [2] is described as follows: viability loss in pontine glioma line – cell-based, SU-DIPG-XXV, MIPE5.0, CellTiter-Glo, qHTS, dose response (AID 1347065; cut-off not given, nearly all actives have AC50 up to about 26 µM;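 note: cells exposed to compound for 48 hours before ATP readout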). The conditions noted are these: CellTiter-Glo ATP luminescence. On the technique in general: Cellular ATP, detected with luciferase, serves as a proxy for viable cell number.
The nature of experiment [3]: SU-DIPG-VI glioma cell viability, MIPE4.0 library, CellTiter-Glo luminescence, qHTS (AID 1347066; cut-off not given, nearly all actives have AC50 up to about 30 µM;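 note: cells exposed to compound for 48 hours before readout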). The following applies: CellTiter-Glo ATP luminescence.
A short description of experiment [4]: JHH-DIPG-1 glioma cell viability, MIPE5.0 library, CellTiter-Glo luminescence, qHTS (AID 1347067; cut-off not given, nearly all actives have AC50 up to about 26 µM;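 note: cells exposed to compound for 48 hours before readout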). The conditions noted are these: JHH-DIPG-1 glioma viability, CellTiter-Glo ATP luminescence.
A short description of experiment [5]: SU-DIPG-XXV glioma cell viability, MIPE5.0 library, qHTS (AID 1347068; cut-off not given, nearly all actives have IC50 up to about 30 µM). A general note: In qHTS, concentration-response curves come from the screen itself.
The nature of experiment [6]: modifiers of HSF1 nuclear foci, imaging, Selleck Cancer Library (AID 1347162; in the data active = plate-normalised HSF1 focus index below about 0.46). The following applies: human cells, at 10 µM; SSMD: measured here: HSF1 foci SSMD mean; cell count: measured here: cell number; plate-normalised HSF1 focus index: stronger effect = lower value.
Experiment [7] in a line: ovarian cancer cell viability with rucaparib, profiling panel, oncology-focused library, rucaparib conditional (AID 1508598). The following applies: patient-derived ovarian cancer cells, CellTiter-Glo viability, 144 h, stronger effect = lower value.
The nature of experiment [8]: growth inhibition of DIPG glioma cells, dose response, cell-based, SU-DIPG-IV, MIPE4.0, CellTiter-Glo, qHTS (AID 1347063; cut-off not given, nearly all actives have AC50 up to about 30 µM;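 note: compound exposure lasted 48 hours before the viability readout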). The following applies: SU-DIPG-IV viability, CellTiter-Glo ATP luminescence.

Molecules are shown by their SMILES. Inconclusive results are not listed. Activity calls are given as the source filed them.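 Rule for the calls, unless noted: active = normalized viability below 100% at a tested concentration; inactive = the rest.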

Consider five molecules from PubChem BioAssay.

By AC50 is commonly meant the concentration at which the activity in the assay is half-maximal. As usually defined, the viability is a read-out of living cells in per cent, often relative to untreated cells. In the case of `C[C@H](NC(=O)Cc1cc(F)cc(F)c1)C(=O)N[C@@H]1C(=O)N(C)c2ccccc2-c2ccccc21`, the AC50 in experiment [1] was 18.7 µM (active). In addition, the molecule was called inactive in experiment [2], in experiment [3], in experiment [4] and in experiment [5]. The same molecule returned an SSMD in experiment [6] of -0.743. The cell count in experiment [6] came out at 5760. Moreover, in experiment [6], the plate-normalised HSF1 focus index is 0.981 (inactive). The viability in experiment [7] (at 0.000305 µM, OCI-C5x cells, with rucaparib 10 µM, 100% = cells with rucaparib alone) was 117% (inactive); in experiment [7] (at 0.000305 µM, OCI-C5x cells, without rucaparib), 120% (inactive); in experiment [7] (at 0.000305 µM, OCI-P5x cells, with rucaparib 20 µM, 100% = cells with rucaparib alone), 94.9% (active); in experiment [7] (at 0.000305 µM, OCI-P5x cells, without rucaparib), 97.1% (active); in experiment [7] (at 0.00122 µM, OCI-C5x cells, with rucaparib 10 µM, 100% = cells with rucaparib alone) it was 121% (inactive); in experiment [7] (at 0.00122 µM, OCI-C5x cells, without rucaparib), 124% (inactive). The viability is 93.1% (active) in experiment [7] (at 0.00122 µM, OCI-P5x cells, with rucaparib 20 µM, 100% = cells with rucaparib alone); 102% (inactive) in experiment [7] (at 0.00122 µM, OCI-P5x cells, without rucaparib); 118% (inactive) in experiment [7] (at 0.00488 µM, OCI-C5x cells, with rucaparib 10 µM, 100% = cells with rucaparib alone); 127% (inactive) in experiment [7] (at 0.00488 µM, OCI-C5x cells, without rucaparib); 90.9% (active) in experiment [7] (at 0.00488 µM, OCI-P5x cells, with rucaparib 20 µM, 100% = cells with rucaparib alone); 102% (inactive) in experiment [7] (at 0.00488 µM, OCI-P5x cells, without rucaparib). Further, the viability in experiment [7] (at 0.0195 µM, OCI-C5x cells, with rucaparib 10 µM, 100% = cells with rucaparib alone) is 122% (inactive); in experiment [7] (at 0.0195 µM, OCI-C5x cells, without rucaparib), 129% (inactive); in experiment [7] (at 0.0195 µM, OCI-P5x cells, with rucaparib 20 µM, 100% = cells with rucaparib alone), 101% (inactive); in experiment [7] (at 0.0195 µM, OCI-P5x cells, without rucaparib) it was 97.6% (active); in experiment [7] (at 0.0781 µM, OCI-C5x cells, with rucaparib 10 µM, 100% = cells with rucaparib alone), 122% (inactive); in experiment [7] (at 0.0781 µM, OCI-C5x cells, without rucaparib), 132% (inactive). Further, the viability is 96.3% (active) in experiment [7] (at 0.0781 µM, OCI-P5x cells, with rucaparib 20 µM, 100% = cells with rucaparib alone); 104% (inactive) in experiment [7] (at 0.0781 µM, OCI-P5x cells, without rucaparib); 131% (inactive) in experiment [7] (at 0.313 µM, OCI-C5x cells, with rucaparib 10 µM, 100% = cells with rucaparib alone); 145% (inactive) in experiment [7] (at 0.313 µM, OCI-C5x cells, without rucaparib); 90.1% (active) in experiment [7] (at 0.313 µM, OCI-P5x cells, with rucaparib 20 µM, 100% = cells with rucaparib alone); 99.7% (active) in experiment [7] (at 0.313 µM, OCI-P5x cells, without rucaparib). Also, the viability is 142% (inactive) in experiment [7] (at 1.25 µM, OCI-C5x cells, with rucaparib 10 µM, 100% = cells with rucaparib alone); 144% (inactive) in experiment [7] (at 1.25 µM, OCI-C5x cells, without rucaparib); 97.9% (active) in experiment [7] (at 1.25 µM, OCI-P5x cells, with rucaparib 20 µM, 100% = cells with rucaparib alone); 99% (active) in experiment [7] (at 1.25 µM, OCI-P5x cells, without rucaparib); 146% (inactive) in experiment [7] (at 5 µM, OCI-C5x cells, with rucaparib 10 µM, 100% = cells with rucaparib alone); 141% (inactive) in experiment [7] (at 5 µM, OCI-C5x cells, without rucaparib). The viability in experiment [7] (at 5 µM, OCI-P5x cells, with rucaparib 20 µM, 100% = cells with rucaparib alone) is 87.4% (active); in experiment [7] (at 5 µM, OCI-P5x cells, without rucaparib), 90.3% (active).
As for `CC[C@]1(O)C[C@@H]2CN(CCc3c([nH]c4ccccc34)[C@@](C(=O)OC)(c3cc4c(cc3OC)N(C=O)[C@@H]3C45CCN4CC=C[C@](CC)([C@H]45)[C@@H](OC(C)=O)[C@]3(O)C(=O)OC)C2)C1` (stereo not given in full), the molecule was called inactive in experiment [1]. In addition, the molecule was classed as inactive in experiment [8]. In experiment [6], the SSMD was determined as 2.03, the cell count was found to be 6870 and the plate-normalised HSF1 focus index is 1.12 (inactive).
`CCC(=O)OCC(=O)[C@@]1(OC(=O)CC)[C@@H](C)C[C@H]2[C@@H]3CCC4=CC(=O)C=C[C@]4(C)[C@@]3(F)[C@@H](O)C[C@@]21C`: the AC50 in experiment [1] was 0.00935 µM (active); in experiment [8], 2.35 µM (active).
In the case of `CS(=O)(=O)N(Cc1ccco1)CC(O)Cn1c2ccccc2c2ccccc21` (stereo not given), the outcome in experiment [1], in experiment [2], in experiment [3], in experiment [4] and in experiment [5] was inactive.
Consider `CC(=O)N1CCN(c2ccc(OCc3nn(C)c(C)c3-c3cccc4c(CCCOc5cc(C)c(Cl)c(C)c5)c(C(=O)O)n(Cc5cccnc5)c34)cc2)CC1`, for which, in experiment [1], the molecule was called inactive. Also, the AC50 in experiment [8] is 23.5 µM (active); in experiment [3], 20.9 µM (active).
